Assay results taken from the supplement of paper PMC8726507.

Tested on: Plasmodium falciparum NF54-HGL (transmission to Anopheles stephensi)
Experiment: percentage of barcode signal found in uninfected mosquitoes (transmission-blocking activity); higher = stronger blocking of transmission to mosquito, active = 80 or more
Conditions: 10 µM; gametocyte preincubation time 24 h; readout time post-feed 8 days
Method: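 The mixture was fed to Anopheles stephensi in 96-well plates as blood meals tagged with DNA-barcoded Asaia bacteria. Eight days later, mosquitoes were classed infected or uninfected by luminescence (mean + 5 SD of unfed controls). Barcodes were quantified by Luminex MagPlex-TAG in the pooled uninfected and infected Asaia cultures, background-corrected, and the score is % of barcode signal in uninfected mosquitoes = 100*Iu/(Iu+Ii).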

SMILES | percentage of barcode signal found in uninfected mosquitoes
Cc1nn2c(O)c3c(nc2c1-c1ccc(F)cc1)CCCC3 | 9.19% (inactive)
Cc1noc(C)c1C(=O)N1CCCC(c2[nH]c3c(C)cccc3c2-c2ccncc2)C1 (configuration not stated) | 69.1% (inactive)
CC(C)(C)OC(=O)N1CCC(Cn2nc(-c3cnc4ccccc4c3)c3c(N)ncnc32)CC1 | 24.4% (inactive)
COc1ccc(-c2cnc3ccc(NCc4ccc(S(N)(=O)=O)cc4)nn23)cn1 | 68.2% (inactive)
COc1ccc(C2CC(c3cccs3)=NN2C(=O)c2ccco2)cc1OC (configuration not stated) | 57.1% (inactive)
Nc1nc(N)c2c3c(sc2n1)CN(Cc1ccccc1)CC3 | 11.7% (inactive)
C[C@]1(O)C[C@@H](c2nc(-c3ccc4ccc(-c5ccccc5)nc4c3)c3c(N)nccn32)C1 | 80.6% (active)
CS(=O)(=O)c1cccc(-c2cnc3[nH]cc(-c4ccc(CCC(=O)O)cc4)c3c2)c1 | 29.9% (inactive)
Cc1ncc(-c2ccnc(Nc3ccc(S(C)(=O)=O)cc3)n2)n1C(C)C | 82.6% (active)
COc1cccc2c(C)nc(N=C(N)N)nc12 | 24.9% (inactive)
CCN(CC)S(=O)(=O)c1ccc(Cl)c(C(=O)Nc2ccc3nc(C)sc3c2)c1 | 86.1% (active)
O=C(c1cc2ccccc2o1)N1CCN(Cc2ccc3c(c2)OCO3)CC1 | 0.553% (inactive)
O=C(Nc1ccc(N2CCNCC2)cc1)c1ccn2ncc(-c3cccc(Cl)c3)c2n1 | 81.5% (active)
CC(Oc1ccccc1)C(=O)Nc1nc(-c2ccccn2)cs1 (configuration not stated) | 84.2% (active)
O=C(NC1CCN(c2ccnc3ccccc23)C1)c1cccc(C(F)(F)F)c1 (configuration not stated) | 71.6% (inactive)
COc1ccc(Nc2ccccc2NC(=O)c2ccc(O)nc2)cc1 | 7.07% (inactive)
CN(C)CCNC(=O)N1CCCN(c2ncnc3cc(-c4ccccc4)sc23)CC1 | 34.3% (inactive)
CCn1cnc2c(Nc3cc(F)cc(F)c3)nc(C#N)nc21 | 33.6% (inactive)

Same assay, conditions: 20 µM; gametocyte preincubation time 24 h; readout time post-feed 8 days

SMILES | percentage of barcode signal found in uninfected mosquitoes
CC1(C)Cc2c(c(N3CCOCC3)nc3snc(Br)c23)CO1 | 97% (active)
NS(=O)(=O)c1cccc(-c2ccc3ncc(N4CCOCC4)nc3c2)c1 | 64.7% (inactive)
CC(C)(C)c1cc(C(=O)N2CCN(c3nccnc3C#N)CC2)n(Cc2ccccc2)n1 | 33.5% (inactive)
FC(F)(F)c1ccc(N(c2cccnc2)C2CCN(c3ccc(C(F)(F)F)cn3)CC2)cc1 | 27.4% (inactive)
COc1ccc(C(=N)N)cc1-c1cn(-c2ccc(C(=N)N)cc2)nn1 | 2.56% (inactive)
c1ccc(Oc2ccc(-c3cc(N4CCOCC4)[nH]n3)cc2)cc1 | 1.03% (inactive)
Cc1ccc(-c2nc(CN(Cc3ccccn3)C(C)C)cs2)o1 | 81.4% (active)
NC(CC(=O)c1ccc(Cl)cc1Cl)C(Cl)(Cl)Cl (configuration not stated) | 86.9% (active)
COc1ccc(-c2nn(C(C)C)c3ncnc(N)c23)cc1OC | 95.5% (active)
CCc1nc2ccc(Cl)cn2c1C(=O)NCc1ccc(N2CCC(c3ccc(OC(F)(F)F)cc3)CC2)cc1 | 32% (inactive)
CCN(CC)S(=O)(=O)c1ccc(C(=O)Nc2cc(C)nn2-c2nc(C)c(C)c(=O)[nH]2)cc1 | 66.7% (inactive)
CC1CCCN(C(=O)C(C)Nc2cc(Cl)ccc2N2CCOCC2)C1 (configuration not stated) | 15.9% (inactive)
Cc1cc(Cl)ccc1NC(=O)CCc1ccc(S(=O)(=O)NCC(C)C)cc1 | 0.0223% (inactive)
CCCCN(CCCC)c1c(C#N)cc(S(=O)(=O)Nc2ccccc2)cc1C#N | 10.5% (inactive)
CCc1ccccc1-n1c(C)cn2c3c(=O)n(C(C(=O)OC)C(C)C)c(=O)n(C)c3nc12 (configuration not stated) | 54.1% (inactive)
COc1ccc2nccc(NC(=O)C3CCN(CCc4ccc(Cl)cc4)CC3)c2n1 | 5.62% (inactive)
Cc1ccc(-c2cc(C(=O)Nc3cccnc3)c3cc(Br)ccc3n2)cc1 | 42.5% (inactive)
Cc1ccccc1C(=O)N1N=C(Nc2ccccc2)SC1(C)C | -0.332% (inactive)
Nc1cccnc1Nc1ccc(Cl)cc1 | 54.5% (inactive)
